Assay results: PMC5540273 (PLoS ONE, 2017)

How the values were obtained:
Conditions in all cases: concentration: 1 μM, replicates: in singlicate; n = 1
[1] = system: RIPK1
[2] = system: RIPK2
[3] = system: RIPK4
[4] = system: RIPK5
[5] = system: ROCK1
[6] = system: ROCK2
[7] = system: ROS1
[8] = system: RPS6KA4(Kin.Dom.1-N-terminal)
[9] = system: RPS6KA4(Kin.Dom.2-C-terminal)
[10] = system: RPS6KA5(Kin.Dom.1-N-terminal)
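Further: KINOMEscan kinase panel screen.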

SMILES | %Inh [1] [%] | %Inh [2] [%] | %Inh [3] [%] | %Inh [4] [%] | %Inh [5] [%] | %Inh [6] [%] | %Inh [7] [%] | %Inh [8] [%] | %Inh [9] [%] | %Inh [10] [%]
COc1ccc(-c2oc3ncnc(N)c3c2-c2ccc(OC)cc2)cc1 [SB-589132] | 2 | 28 | 1 | 0 | 41 | 0 | 0 | 0 | 0 | 0
FC(F)(F)c1ccc(-c2nn3ncccc3c2-c2ccnc(Nc3cccc(C(F)(F)F)c3)n2)cc1 [GW828205] | 0 | 0 | 0 | 0 | 0 | 0 | 0 | 16 | 0 | 0
CCCc1ccc(S(=O)(=O)NC2CCN(c3ccnc(Nc4ccc(OC)cc4)n3)C2)cc1 (centres unmarked) [GSK1379737] | 0 | 0 | 0 | 0 | 12 | 28 | 5 | 4 | 0 | 0
FC(F)(F)c1ccc(-c2cc(-c3c[nH]nc3-c3ccccn3)ccn2)cc1 [GW599550] | 0 | 25 | 2 | 0 | 26 | 15 | 31 | 14 | 0 | 20
COC(=O)c1c(-c2ccccc2)c2cc(Cl)ccc2c(=O)n1Cc1ccc(S(C)(=O)=O)cc1 | 0 | 0 | 13 | 4 | 6 | 0 | 0 | 0 | 5 | 8
